Source: PubChem (National Center for Advancing Translational Sciences (NCATS))
HT1080 IDH1KD tx – HT-1080 IDH1 knockdown cell toxicity (counter line). HT-1080 IDH1 knockdown viability, ATP luminescence, 48 h. Potency, µM (series often up to 46.1 µM), for inactives: top-dose activity, negative = toxicity, most hits filed as cytotoxic. 360,000 compounds, 2% hits;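 further: potency means the concentration at half of the fitted maximal effect; 0% = DMSO wells and -100% = cell-free medium wells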
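Assay cells: HT-1080 with IDH1 knockdown, 750 per well, RPMI/5% FBS. Exposure: 48 h at 37 °C following 2 h pre-incubation. Read: CellTiter-Glo luminescence; fitted concentration-response, curve class assigned.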
ALOX12 inh – blocks human arachidonate 12S-lipoxygenase; P18054; purified 12hLO, xylenol orange hydroperoxide absorbance; Potency, µM (top dose mostly 108 µM), for the others: at the highest dose activity change, negative = inhibition, most hits filed as inhibitors; 580,000 compounds, 1.1% hits; further: potency means the concentration at half of the fitted maximal effect
Target sequence (P18054 whole entry, looked up): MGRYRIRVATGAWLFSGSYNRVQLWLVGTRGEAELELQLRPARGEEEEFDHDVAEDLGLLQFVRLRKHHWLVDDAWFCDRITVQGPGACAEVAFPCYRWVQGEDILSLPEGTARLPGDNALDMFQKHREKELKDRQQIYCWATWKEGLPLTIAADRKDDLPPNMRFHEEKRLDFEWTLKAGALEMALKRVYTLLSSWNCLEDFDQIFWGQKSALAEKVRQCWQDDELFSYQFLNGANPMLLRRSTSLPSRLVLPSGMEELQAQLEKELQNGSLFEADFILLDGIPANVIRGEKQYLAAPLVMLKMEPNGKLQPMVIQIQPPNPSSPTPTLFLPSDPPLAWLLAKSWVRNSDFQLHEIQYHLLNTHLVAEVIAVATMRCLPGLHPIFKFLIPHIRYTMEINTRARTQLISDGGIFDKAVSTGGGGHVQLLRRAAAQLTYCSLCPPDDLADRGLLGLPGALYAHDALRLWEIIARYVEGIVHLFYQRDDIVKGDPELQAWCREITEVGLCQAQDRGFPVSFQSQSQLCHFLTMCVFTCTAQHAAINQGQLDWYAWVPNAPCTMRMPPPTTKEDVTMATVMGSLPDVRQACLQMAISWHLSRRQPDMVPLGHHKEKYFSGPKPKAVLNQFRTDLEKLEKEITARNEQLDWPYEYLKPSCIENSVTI
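Purified human 12hLO (150 nM final) in 25 mM Hepes, 0.01% Triton X-100, pH 7.0 was preincubated 15 min at room temperature with compound. Then 40 uM arachidonic acid was added, 30 min. Hydroperoxide was read by Fe-XO absorbance ratio 573/405 nm.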
TDP1 cell CPT – growth inhibition of DT40 Tdp1-/-;hTDP1 cells with camptothecin (screen for TDP1 inhibitors). chicken DT40 Tdp1-/-;hTDP1 cells + 20 nM CPT, ATP luminescence, 48 h. Potency, µM (titrated, usually from 46.2 µM), for inactives: at the top dose activity change, negative = growth inhibition, usual class: inhibitors. 420,000 compounds, 12% hits. AID 686979; further: potency means the concentration at half of the fitted maximal effect; nearly all actives have a fitted effect of over 55% in size
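Chicken DT40 Tdp1-/- cells stably complemented with human TDP1 were seeded at 400 cells/well in medium containing 20 nM camptothecin, exposed to pin-transferred compounds, and grown at 37 °C for at least 48 hr. Viability was read as ATP luminescence.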
HT1080-NT tox – kills 2HG-producing HT-1080-NT fibrosarcoma cells; Potency, µM (top dose mostly 46.1 µM), inactives show at the highest dose activity, negative = less viability, usual class: cytotoxic; HT-1080-NT fibrosarcoma viability, CellTiter-Glo ATP luminescence, 48 h; 360,000 compounds, 1.6% hits;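 further: NT is the 2HG producing partner of a matched IDH1 knockdown line; potency means the concentration at half of the fitted maximal effect; 0% = DMSO-treated cells and -100% = media-only wells without cells; nearly all actives have a fitted effect of over 55% in size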
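A 48-hour cytotoxicity screen used HT-1080-NT cells plated 2 hours before compound delivery. ATP-based CellTiter-Glo luminescence measured viability, normalized to DMSO and no-cell controls.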
DT40 TDP1 no CPT – qHTS for Inhibitors of human tyrosyl-DNA phosphodiesterase 1 (TDP1): qHTS in cells in absence of CPT. DT40 Tdp1-/- hTDP1 cells, no CPT, ATP luminescence, 48 h. Potency, µM (titrated, usually from 46.2 µM), inactives show top-dose activity change, negative = growth inhibition, hits mostly inhibitors. 420,000 compounds, 15% hits. AID 686978, 2013; further: potency means the concentration at half of the fitted maximal effect; nearly all actives have a fitted effect of over 55% in size
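Seeded 400 DT40-hTDP1 cells/well (vehicle DMSO, no 20 nM CPT); pinned compounds; ≥48 hr at 37 °C; CellTiter-Glo luminescence as viability measure.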
IL-1B inflam inh – blocks inflammasome-driven IL-1 beta release; THP-1 LPS/ATP IL-1B secretion, AlphaLISA, 16 h; active compounds read low; 360,000 compounds, 4.7% hits; activity change, % at 57.5 µM; in the data active means activity change below about -50%; inconclusive means mostly about -30% to -49%
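THP-1 cells pretreated 1 hr with compounds (up to 57.5 uM final), then stimulated with LPS (250 ng/mL final) plus ATP (1.25 mM final); secreted IL-1B measured by AlphaLISA after 16 hr, decreased signal indicating inhibition.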
Starred values were filed as active, the others as inactive; ? = inconclusive; / = no result shown; [ ] = remark or other dose. This excerpt belongs to a sample that is enriched for hits. Unless noted, the call rests on the fitted dose curve; in most records, active means well fitted curve in the direction sought with a large enough effect; inconclusive means small, poorly fitted or top-dose-only effect, or another doubt; inactive means no such curve, though single readings can be large; an effect the other way counts as inactive or inconclusive. Unless noted, on the % scale 0 is the no-effect control and ±100 the full control effect.

SMILES	HT1080 IDH1KD tx	ALOX12 inh	TDP1 cell CPT	HT1080-NT tox	DT40 TDP1 no CPT	IL-1B inflam inh
CCc1ccccc1NCC(=O)Nc1ccc(Cl)c(C(F)(F)F)c1	?	8%	26µM*	?	16µM*	/
N#C/C(=C(/O)c1ccc([N+](=O)[O-])o1)c1nc2ccccc2[nH]1	-1%	-11%	12µM*	24%	18µM*	0
CC(C)C[C@@H]1CC2=C(C(=O)OC(C)(C)O2)[C@H](c2ccc(Cl)cc2)O1	-7%	-137%	?	-1%	18µM*	-9
CCOC(=O)C1=C(c2ccccc2)NC(=O)NC1c1ccc(O)c(OCC)c1 (stereo unspecified)	0%	1%	-12%	-3%	-9%	8
CCCNC(=O)Cc1c(C)nc2nc(N)nn2c1C	/	4%	/	/	/	/
CCNC(=O)NC(=O)C(C)OC(=O)c1c(C)c(CC)nc2ccccc12 (stereo unspecified)	/	-1%	/	/	/	/
Cc1ccc(S(=O)(=O)NCc2ccsc2)s1	/	40%	/	/	/	/
C[C@@]12C(=O)Nc3cc(Cl)ccc3C(=O)N1[C@H]1c3cc(Cl)ccc3OC[C@@H]1[C@@H]2c1ccccc1	?	-2%	18µM*	?	?	-13
COc1ccc(NS(=O)(=O)c2ccc(C(=O)N3CCN(c4ccc(F)cc4)CC3)cc2)cc1	-16%	175%	10µM*	-15%	4.6µM*	-25
CCCCCNC(=O)CCC(=O)NCCCCC	/	5%	/	/	/	/
COc1cccc(-c2nc(-c3ccc4c(c3)NC(=O)CO4)cs2)c1	-14%	?	8.2µM*	-4%	5.2µM*	?
CC1=C(C(=O)Nc2ccccc2C)C(c2ccncc2)n2nc(SCc3ccccc3Cl)nc2N1 (stereo unspecified)	/	-19%	-4%	/	-8%	/
Cc1sc2ncn(CC(=O)Nc3ccc(C(F)(F)F)cc3)c(=O)c2c1S(=O)(=O)N1CCN(C)CC1	/	-19%	?	/	1.3µM*	/
COc1ccc(NC(=O)CSc2nc3n[nH]c(C)c3c(=N)n2-c2ccc(Cl)c(C)c2)cc1OC	16%	/	-16%	7%	?	-19
CCc1cccc2c(C(=O)C(NCCOC)c3ccccc3)c[nH]c12 (stereo unspecified)	-9%	15%	?	?	12µM*	-23
O=C(O)C1CNCCN(Cc2ccc(-c3nn[nH]n3)cc2)C1 (stereo unspecified)	/	50%	/	/	/	/
c1cc(-c2ccn[nH]2)ccn1	/	16%	/	/	/	/
O=C(N[C@H]1C[C@H]2C(=O)Nc3ccccc3C(=O)N2C1)c1cccnc1	/	29%[176 µM]	/	/	/	/
CC(C)NC(=O)c1cc(C2CCCCN2C(=O)OCCF)on1 (stereo unspecified)	18%	?	-1%	0%	6%	-67*
Cc1cccc(C)c1OCc1cc(C(=O)N2CCCC(C(=O)c3nccn3C)C2)no1 (stereo unspecified)	/	-26%	/	/	/	/
C/C(=N\NC(=O)c1ccccc1F)c1cccc(NC(=O)c2ccccc2)c1	5%	3%	-24%	13%	-18%	-2
CCCc1nnc(C[C@@H]2C[C@@H](C(C)C)[C@H](CNc3cccnc3)C=C2C)o1	/	112%[176 µM]	/	/	/	/
COc1ccc(CCC(C)NCCc2ccc(Cl)cc2Cl)cc1 (stereo unspecified)	?	?	?	?	23µM*	-51*
O=C(Nc1ccc(Cl)c(S(=O)(=O)N2CCOCC2)c1)c1cn2ccccc2n1	21%	-8%	-14%	5%	?	34
O=C(c1cc2nc(-c3ccco3)cc(C(F)(F)F)n2n1)N1CCN(Cc2ccccc2)CC1	-13%	2%	18µM*	-11%	?	-29
SMILES	HT1080 IDH1KD tx	ALOX12 inh	TDP1 cell CPT	HT1080-NT tox	DT40 TDP1 no CPT	IL-1B inflam inh
CC(C)C(NC(=O)COc1cc(Cl)ccc1Cl)c1nc2ccccc2[nH]1 (stereo unspecified)	/	-16%	/	/	/	/
CCOc1cc(/C=N/NC(=O)c2cccc([N+](=O)[O-])c2)ccc1OS(=O)(=O)c1ccccc1	?	-14%	?	?	18µM*	-11
O=C(OCn1ncc(Br)c(Br)c1=O)c1ccccc1Cl	6.5µM*	/	1.2µM*	8.2µM*	1.5µM*	-100*
c1cnc2c(c1)ccc1cccnc12	7.3µM*	0%	3.7µM*	7.3µM*	3.7µM*	110
CCOc1ccc(-c2nc3cc(NC(=O)COc4ccccc4C)ccc3o2)cc1	/	-5%	/	/	/	/
COCCN1CC(CO)C2(CCN(C3CCSCC3)CC2)C1 (stereo unspecified)	/	159%	/	/	/	/
COc1cccc(C2(c3cccc(OC)c3)CC2C(=O)Nc2ccccc2Cl)c1 (stereo unspecified)	21µM*	-10%	?	?	23µM*	11
CCc1cc(C(=O)NC(C)CCc2ccccc2)sc1C (stereo unspecified)	/	-24%	/	/	/	/
N#CC1=C(N)OC2=C(C(=O)CC(c3ccccc3)C2)C1c1ccccc1C(F)(F)F (stereo unspecified)	/	-3%	/	/	/	/
CCOC(=O)c1cc(-c2ccc(OC)cc2)n(CCC(=O)NC2CCN(Cc3ccccc3)CC2)c1C	-28%	-13%	?	-28%	21µM*	-4
COc1cc(OC)cc(C(=O)Nc2c(NCc3ccccc3)c3ccccc3oc2=O)c1	/	41%	/	/	/	/
Cc1cccc(N(C)S(=O)(=O)c2ccc(-c3cnc(C4CC4)o3)cc2)c1	?	25%	0.029µM*	0.052µM*	0.037µM*	112
CCCCNS(=O)(=O)c1ccc(N2CCCCS2(=O)=O)cc1	/	?	?	/	23µM*	/
CCn1cnc2c1c(=O)n(CC(=O)N1CCCc3ccccc31)c(=O)n2Cc1ccccc1	/	3%	/	/	/	/
Cc1nc(CN(C)C(=O)c2cc(COc3ccc4ncccc4c3)on2)cs1	?	-4%	5.8µM*	4.1µM*	5.8µM*	-22
COc1ccc(F)c(CN2CCC3(CCC(CNC(=O)c4cc(C)nn4C)O3)CC2)c1 (stereo unspecified)	/	-3%	?	/	15µM*	/
COc1cc(Cl)c(C)cc1NC(=O)CNC(=O)Cn1cnc2ccccc2c1=O	-5%	-1%	-14%	6%[9.24 µM]	-13%	-12
CCc1ccccc1S(=O)(=O)Cc1ccc(C(=O)NCCc2ccc(Cl)cc2)o1	/	-12%	?	/	18µM*	/
